Assay results: PubChem BioAssay
For part of these data: Potency and affinity values are given separately. The source made the active and inactive calls. Unless noted, no rule for the calls is given here.

Experiments:
[1] = antimalarial activity against Dd2 strain (AID 2302;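 active = growth inhibition above 50% at the single 2 µM test dose, taken to imply half-maximal potency below 2 µM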;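 also: 0% = DMSO untreated growth and 100% = chloroquine plus artemisinin killed control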); conditions: P. falciparum Dd2 in RBCs, LDH growth readout, 72 h; at 2 µM; stronger effect = higher value
[2] = human hepatoma cell viability loss – ATP luminescence, cytotoxicity control for P. falciparum antimalarial project, primary screen (AID 2303;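 active = inhibition above 50%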;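 also: 0% = DMSO wells and 100% = digitonin-killed cells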); conditions: HepG2 viability, 24-48 h, at 10 µM, stronger effect = higher value
[3] = target: L-lactate dehydrogenase (Plasmodium falciparum (isolate CDC / Honduras)) (UniProt Q27743); assay: PfLDH activity inhibition – cell lysate, 3D7 strain, counter-screen for P. falciparum growth inhibition project (AID 2304);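 also: 0% = vehicle and 100% = reference inhibitor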; conditions: P. falciparum 3D7 crude extract, LDH APAD/NBT absorbance; at 2 µM; stronger effect = higher value
Sequence of L-lactate dehydrogenase (Plasmodium falciparum (isolate CDC / Honduras)) (Q27743 whole entry, looked up): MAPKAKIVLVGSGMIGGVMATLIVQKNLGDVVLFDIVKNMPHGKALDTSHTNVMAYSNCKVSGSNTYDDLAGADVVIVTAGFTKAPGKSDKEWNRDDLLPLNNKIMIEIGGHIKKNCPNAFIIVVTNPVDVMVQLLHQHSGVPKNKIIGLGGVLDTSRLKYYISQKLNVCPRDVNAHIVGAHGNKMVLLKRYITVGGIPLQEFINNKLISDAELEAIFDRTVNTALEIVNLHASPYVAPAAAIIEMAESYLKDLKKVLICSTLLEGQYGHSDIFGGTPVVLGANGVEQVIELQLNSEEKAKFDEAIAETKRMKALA

[4] = inhibition of 3D7 malaria parasite growth – strain 3D7 (AID 2306);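 also: 0% = DMSO wells and 100% = chloroquine plus artemisinin control wells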; conditions: P. falciparum 3D7 erythrocytic growth, LDH absorbance, 72 h; at 2 µM; stronger effect = higher value
[5] = target: Calcium-dependent protein kinase 1 (Plasmodium falciparum (isolate 3D7)) (UniProt P62344); assay: PfCDPK1 kinase inhibitors, biochemical, TCAMS library (AID 1159585; cut-off not given, nearly all actives have IC50 up to about 0.98 µM;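 also: inhibitors leave more ATP so luminescence rises with inhibition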); conditions: recombinant PfCDPK1, Kinase-Glo ATP depletion luminescence
Sequence of Calcium-dependent protein kinase 1 (Plasmodium falciparum (isolate 3D7)) (P62344 whole entry, looked up): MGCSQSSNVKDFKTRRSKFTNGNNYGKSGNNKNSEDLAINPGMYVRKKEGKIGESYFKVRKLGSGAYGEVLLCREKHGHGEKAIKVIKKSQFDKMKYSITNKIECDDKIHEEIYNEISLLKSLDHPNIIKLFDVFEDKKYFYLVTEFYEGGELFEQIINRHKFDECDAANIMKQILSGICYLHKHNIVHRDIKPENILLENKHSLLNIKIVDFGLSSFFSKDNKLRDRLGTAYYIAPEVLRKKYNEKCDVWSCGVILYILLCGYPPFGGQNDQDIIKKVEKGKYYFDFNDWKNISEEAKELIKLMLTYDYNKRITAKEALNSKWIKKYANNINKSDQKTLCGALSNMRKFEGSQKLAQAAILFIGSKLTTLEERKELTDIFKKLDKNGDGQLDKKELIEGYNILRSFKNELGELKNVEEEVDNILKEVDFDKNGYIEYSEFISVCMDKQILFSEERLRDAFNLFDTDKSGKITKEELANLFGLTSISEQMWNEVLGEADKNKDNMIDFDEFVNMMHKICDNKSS

[6] = target: Plasmodium falciparum protein kinase 6 (PK6, PF3D7_1337100) (UniProt Q8IDW1); assay: PfPK6 kinase inhibitors, biochemical, TCAMS library (AID 1159586); conditions: recombinant PfPK6, Kinase-Glo ATP depletion luminescence
Sequence of Plasmodium falciparum protein kinase 6 (PK6, PF3D7_1337100) (Q8IDW1 1-305): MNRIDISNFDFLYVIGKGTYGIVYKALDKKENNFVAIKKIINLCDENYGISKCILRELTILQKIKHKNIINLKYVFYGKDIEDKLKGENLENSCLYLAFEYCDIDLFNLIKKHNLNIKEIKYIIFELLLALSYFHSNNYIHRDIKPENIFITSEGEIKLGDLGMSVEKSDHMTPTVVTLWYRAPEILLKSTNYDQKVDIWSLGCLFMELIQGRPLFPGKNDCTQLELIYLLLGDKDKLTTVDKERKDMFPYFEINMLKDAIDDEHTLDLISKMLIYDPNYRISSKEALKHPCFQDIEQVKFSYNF

[7] = target: Protein kinase 7 (PK7), Plasmodium falciparum 3D7 (PF3D7_0213400) (UniProt Q7YTF7); assay: inhibition of Plasmodium PK7 catalytic activity – biochemical, TCAMS antimalarial set, Kinase-Glo luminescence (AID 1159587); conditions: recombinant PfPK7, Kinase-Glo ATP depletion luminescence
Sequence of Protein kinase 7 (PK7), Plasmodium falciparum 3D7 (PF3D7_0213400) (Q7YTF7 1-343): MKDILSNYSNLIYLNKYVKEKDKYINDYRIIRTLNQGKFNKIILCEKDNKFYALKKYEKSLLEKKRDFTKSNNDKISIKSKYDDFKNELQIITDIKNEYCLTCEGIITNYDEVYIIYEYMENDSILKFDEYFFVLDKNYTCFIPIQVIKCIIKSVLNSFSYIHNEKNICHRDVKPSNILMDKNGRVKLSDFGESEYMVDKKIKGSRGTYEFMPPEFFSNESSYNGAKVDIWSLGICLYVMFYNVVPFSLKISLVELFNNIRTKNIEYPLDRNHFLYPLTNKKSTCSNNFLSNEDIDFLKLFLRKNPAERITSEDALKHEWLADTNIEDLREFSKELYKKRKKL

[8] = target: Calcium-dependent protein kinase 4 (Plasmodium falciparum (isolate 3D7)) (UniProt Q8IBS5); assay: PfCDPK4 kinase inhibitors, biochemical, TCAMS library (AID 1159588; cut-off not given, nearly all actives have IC50 up to about 0.91 µM); conditions: recombinant PfCDPK4, Kinase-Glo ATP depletion luminescence
Sequence of Calcium-dependent protein kinase 4 (Plasmodium falciparum (isolate 3D7)) (Q8IBS5 whole entry, looked up): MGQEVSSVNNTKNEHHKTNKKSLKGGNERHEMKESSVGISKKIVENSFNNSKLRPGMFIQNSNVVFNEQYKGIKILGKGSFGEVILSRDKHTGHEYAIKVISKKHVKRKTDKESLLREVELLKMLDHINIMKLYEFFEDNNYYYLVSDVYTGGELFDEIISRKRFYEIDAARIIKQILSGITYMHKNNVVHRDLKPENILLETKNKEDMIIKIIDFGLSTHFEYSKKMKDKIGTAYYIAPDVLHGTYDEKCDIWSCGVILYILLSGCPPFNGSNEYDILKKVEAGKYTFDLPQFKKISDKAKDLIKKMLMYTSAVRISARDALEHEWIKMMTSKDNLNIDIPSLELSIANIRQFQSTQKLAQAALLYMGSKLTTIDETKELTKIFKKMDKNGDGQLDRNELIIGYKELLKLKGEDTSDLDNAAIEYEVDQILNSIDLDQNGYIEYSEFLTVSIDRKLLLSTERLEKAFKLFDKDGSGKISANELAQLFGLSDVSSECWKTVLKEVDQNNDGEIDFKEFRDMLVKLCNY

NC(N)=Nc1nc(CCCCCCCCc2csc(N=C(N)N)n2)cs1
inactive: growth inhibition [1] 28% | inhibition [2] 27% | inhibition [3] 0% | outcome [5] | outcome [6] | outcome [7] | outcome [8]
active: growth inhibition [4] 100%

CCCc1cccc(OC)c1OCCCON1C(N)=NC(N)=NC1(C)C
active: growth inhibition [1] 97% | inhibition [2] 65% | growth inhibition [4] 94%
inactive: inhibition [3] 5% | outcome [5] | outcome [6] | outcome [7] | outcome [8]

CCc1cc2c3c(N)nc(N)nc3ccc2n1C(C)CC (stereo not drawn)
inactive: inhibition [3] 0% | outcome [5] | outcome [6] | outcome [7] | outcome [8]
active: growth inhibition [1] 99% | inhibition [2] 73% | growth inhibition [4] 100%

CN1CCN(CCNc2c3ccccc3nc3ccc4ccccc4c23)CC1
inactive: inhibition [2] 22% | inhibition [3] -6% | outcome [5] | outcome [6] | outcome [7] | outcome [8]
active: growth inhibition [1] 99% | growth inhibition [4] 99%

CC(=O)c1ccc(NC(=O)NNC(=O)c2ccc(CCN3CCC(c4nc(COCC(F)(F)F)c(-c5ccc(F)cc5)o4)CC3)cc2)cc1
active: growth inhibition [4] 96%
inactive: growth inhibition [1] 27% | inhibition [2] 17% | inhibition [3] -10% | outcome [5] | outcome [6] | outcome [7] | outcome [8]

CC(C)c1ccc(CN2CCC(CNC(=O)c3cc(-c4cccc(C(F)(F)F)c4)cs3)C2)cc1 (stereo not drawn)
inactive: inhibition [2] 36% | inhibition [3] 5% | outcome [5] | outcome [6] | outcome [7] | outcome [8]
active: growth inhibition [1] 60% | growth inhibition [4] 99%

CN1CCN(C(=O)CN2CCC3(CCC2=O)NC(=O)c2ccccc2O3)CC1 (stereo not drawn)
inactive: inhibition [2] -7% | inhibition [3] 2% | outcome [5] | outcome [6] | outcome [7] | outcome [8]
active: growth inhibition [1] 98% | growth inhibition [4] 99%

Nc1nc(N)c2c(ccc3c2ccn3C2CCCCC2)n1
active: inhibition [2] 67% | growth inhibition [4] 97%
inactive: growth inhibition [1] 46% | inhibition [3] 0% | outcome [5] | outcome [6] | outcome [7] | outcome [8]

COc1ccc(S(=O)(=O)Nc2ccc(C(=O)NCc3ccc(C(F)(F)F)cc3)cc2)cc1N1CCN(CC2CC2)CC1
inactive: growth inhibition [1] 1% | inhibition [2] 34% | inhibition [3] 2% | outcome [5] | outcome [6] | outcome [7] | outcome [8]
active: growth inhibition [4] 95%

COc1ccc2nc(C)cc(NN=Cc3ccccc3)c2c1
inactive: growth inhibition [1] 6% | inhibition [2] 4% | inhibition [3] 0% | outcome [5] | outcome [6] | outcome [7] | outcome [8]
active: growth inhibition [4] 80%

Nc1nc(N)c2c(ccc3c2ccn3Cc2ccc(OCc3ccccc3)cc2)n1
inactive: growth inhibition [1] 1% | inhibition [2] 5% | inhibition [3] -2% | outcome [5] | outcome [6] | outcome [7] | outcome [8]
active: growth inhibition [4] 98%

CC(C)Cn1ncc2c3c(N)nc(N)nc3ccc21
inactive: inhibition [3] 1% | outcome [5] | outcome [6] | outcome [7] | outcome [8]
active: growth inhibition [1] 73% | inhibition [2] 63% | growth inhibition [4] 94%

CC(C)N1CCN(C(CN2CCN(CCCOc3cccc4ccccc34)CC2)c2ccc(F)cc2)CC1 (stereo not drawn)
inactive: inhibition [3] 4% | outcome [5] | outcome [6] | outcome [7] | outcome [8]
active: growth inhibition [1] 75% | inhibition [2] 54% | growth inhibition [4] 101%

O=C(Nc1cccc(C(F)(F)F)c1)Nc1nc2ccc([N+](=O)[O-])cc2s1
inactive: inhibition [3] 0% | outcome [5] | outcome [6] | outcome [7] | outcome [8]
active: growth inhibition [1] 76% | inhibition [2] 81% | growth inhibition [4] 102%

CN1CCN(c2ccnc3cc4c(cc23)N(Cc2ccccc2)CC4)CC1
active: growth inhibition [4] 94%
inactive: growth inhibition [1] 27% | inhibition [2] -2% | inhibition [3] -3% | outcome [5] | outcome [6] | outcome [7] | outcome [8]

NC(=O)c1cccc(CNCc2ccc(-c3cccc(-c4nc5ccccc5[nH]4)c3)cc2)c1
inactive: inhibition [2] 29% | inhibition [3] 3% | outcome [5] | outcome [6] | outcome [7] | outcome [8]
active: growth inhibition [1] 94% | growth inhibition [4] 101%

O=C(Nc1cccc(CN2CCCN(Cc3ccc(O)cc3)CC2)c1)c1cc(F)cc(F)c1
inactive: growth inhibition [1] 13% | inhibition [2] 15% | inhibition [3] 0% | outcome [5] | outcome [6] | outcome [7] | outcome [8]
active: growth inhibition [4] 100%

CCn1cc(-c2nc(-c3cc(OC)cc(OC)c3)no2)c(=O)c2ccccc21
active: growth inhibition [1] 77% | growth inhibition [4] 89%
inactive: inhibition [2] -7% | inhibition [3] 0% | outcome [5] | outcome [6] | outcome [7] | outcome [8]

NC(N)=NN=Cc1ccc2c(c1)Cc1ccccc1-2
active: growth inhibition [1] 81% | inhibition [2] 72% | growth inhibition [4] 100%
inactive: inhibition [3] -2% | outcome [5] | outcome [6] | outcome [7] | outcome [8]

CN(C)CCNc1nccc(N2CCc3ncnc(Nc4ccc(OCc5cccc(F)c5)c(Cl)c4)c3C2)n1
active: growth inhibition [1] 97% | inhibition [2] 65% | growth inhibition [4] 100%
inactive: inhibition [3] 6% | outcome [5] | outcome [6] | outcome [7] | outcome [8]

COc1ccc(Nc2nccc(N3CCC(NC(=O)C(C)c4ccc(Cl)cc4)CC3)n2)cc1 (stereo not drawn)
active: growth inhibition [1] 52% | growth inhibition [4] 94%
inactive: inhibition [2] 18% | inhibition [3] -2% | outcome [5] | outcome [6] | outcome [7] | outcome [8]
